Assay results: ChEMBL document CHEMBL1157539, “Thousands of chemical starting points for antimalarial lead identification” (Nature, 2010)

Key:
Assay type in all cases: functional
[1] = tested on: Plasmodium falciparum; experiment: GSK_TCMDC: Inhibition of Plasmodium falciparum 3D7 in whole red blood cells, using parasite LDH activity as an index of growth. Test compounds present at 2uM
[2] = tested on: Plasmodium falciparum; experiment: GSK_TCMDC: Inhibition of Plasmodium falciparum Dd2 in whole red blood cells, using parasite LDH activity as an index of growth. Test compounds present at 2uM
[3] = tested on: HepG2; experiment: GSK_TCMDC: Percent inhibition of human HepG2 cell line. Test compounds present at 10uM.

| Structure (SMILES) | Inhibition [1] | Inhibition [2] | Inhibition [3] |
| --- | --- | --- | --- |
| CC(C)CCNc1nc(NCCc2ccccc2)c2cc(O)ccc2n1 | 100% | 97% | 6% |
| CCCc1cc(N2CCC(c3ccccc3)(N3CCCCC3)CC2)nc(Nc2ccc(OC)cc2)n1 | 81% | 28% | 13% |
| Cc1ccc2[nH]c(-c3ccccc3)cc(=NN=Cc3cccnc3)c2c1 | 99% | 39% | 12% |
| CC(=O)Nc1cccc(Nc2nccc(Nc3ccc(Oc4ccccc4)cc3)n2)c1.Cl | 100% | 99% | 15% |
| CCOc1c(OC)ccc2c1CCN(CCN1CCC(NC(=O)c3ccc(-c4cccc(C(F)(F)F)c4C(F)(F)F)cc3)CC1)C2 | 100% | 57% | 30% |
| O=C(NCc1ccco1)c1ccc(S(=O)(=O)c2ccc(Cl)cc2)cc1 | 97% | 95% | 6% |
| O=C(NCCc1ccccc1)N(Cc1cccc(-c2ccc(CNCCc3ccccc3)cc2)c1)C1CCN(Cc2ccccc2)CC1.O=C(O)C(F)(F)F | 90% | 91% | 94% |
| Cc1cc(N2CCCC2)nc(Nc2ccc(NC(=O)C(C)Oc3ccccc3)cc2)n1 (stereo not given) | 100% | 58% | 42% |
| CC(C)CC(=O)NC1CCN(Cc2c(-c3cccs3)nc3ccccc3c2C(=O)N[C@@H](C)C2CCCCC2)CC1 | 96% | 97% | 0% |
| COc1ccc(OCc2ccccn2)c(C2CCN(CCCCNC(=O)c3ccc(NC(=O)c4ccc(Cl)cc4)cc3)CC2)c1.Cl | 98% | 71% | 18% |
